# Measured values as given in article PMC7862700, “An all-to-all approach to the identification of sequence-specific readers for epigenetic DNA modifications on cytosine”.
# Legend:
# Assay in all cases: DAPPL (digital affinity profiling via proximity ligation, sequencing); 10 mM Tris-HCl pH 7.5, 50 mM NaCl, 1 mM DTT, 4% glycerol, room temperature, 30 min; GST-TFs on glutathione beads, 16-mer random dsDNA library, 0.1% formaldehyde crosslink after washing; high values mean tight binding
# FLI1 = biological target: T1, FLI1 (Homo sapiens, UniProt Q01543 1-452); settings: protein: recombinant; tags: N-terminal GST; dsDNA, one strand shown
# T1 sequence: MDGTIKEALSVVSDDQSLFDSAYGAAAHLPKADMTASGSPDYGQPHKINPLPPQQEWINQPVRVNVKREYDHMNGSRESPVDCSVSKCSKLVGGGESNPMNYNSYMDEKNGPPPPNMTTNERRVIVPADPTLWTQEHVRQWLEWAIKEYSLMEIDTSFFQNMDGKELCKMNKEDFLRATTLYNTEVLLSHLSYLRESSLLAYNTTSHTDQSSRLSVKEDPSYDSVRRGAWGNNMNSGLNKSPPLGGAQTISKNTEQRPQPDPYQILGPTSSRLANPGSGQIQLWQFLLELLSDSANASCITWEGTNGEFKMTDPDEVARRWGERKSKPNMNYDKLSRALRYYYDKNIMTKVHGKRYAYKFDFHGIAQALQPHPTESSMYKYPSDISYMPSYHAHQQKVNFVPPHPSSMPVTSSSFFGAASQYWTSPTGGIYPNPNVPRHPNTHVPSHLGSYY
# How it was run: (§1)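 A tag-only sample was pooled with DNA-barcoded human transcription factors that had been expressed in yeast as GST fusions and captured on glutathione beads. The pools were incubated for 30 min at room temperature with 200 nmole of a random double-stranded 16-mer DNA library in Tris/NaCl/DTT/glycerol buffer, then washed, crosslinked with 0.1% formaldehyde, proximity-ligated (BsaI/T4 ligase, 1 h, 37 °C), PCR-amplified and sequenced on an Illumina NextSeq500. Binding signal is each hexamer's read frequency for a factor divided by its frequency for the tag-only sample.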
# ELK1 = biological target: T2, ELK1 (Homo sapiens, UniProt P19419 1-428); settings: protein: recombinant; tags: N-terminal GST; dsDNA, one strand shown
# T2 sequence: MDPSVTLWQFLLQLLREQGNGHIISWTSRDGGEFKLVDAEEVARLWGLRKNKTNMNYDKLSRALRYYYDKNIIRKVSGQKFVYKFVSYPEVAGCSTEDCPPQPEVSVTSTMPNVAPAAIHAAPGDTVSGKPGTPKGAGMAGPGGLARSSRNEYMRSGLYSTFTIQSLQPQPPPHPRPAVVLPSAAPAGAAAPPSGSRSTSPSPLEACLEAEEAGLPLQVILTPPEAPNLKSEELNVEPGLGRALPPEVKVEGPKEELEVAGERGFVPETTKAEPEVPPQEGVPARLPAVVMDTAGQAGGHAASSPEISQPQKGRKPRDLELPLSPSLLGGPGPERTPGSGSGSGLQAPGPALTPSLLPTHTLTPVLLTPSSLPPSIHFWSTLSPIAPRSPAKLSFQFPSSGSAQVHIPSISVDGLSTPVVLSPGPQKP
# How it was run: as §1
# GABPA = biological target: T3, GABPA (Homo sapiens, UniProt Q06546 1-454); settings: protein: recombinant; tags: N-terminal GST; dsDNA, one strand shown
# T3 sequence: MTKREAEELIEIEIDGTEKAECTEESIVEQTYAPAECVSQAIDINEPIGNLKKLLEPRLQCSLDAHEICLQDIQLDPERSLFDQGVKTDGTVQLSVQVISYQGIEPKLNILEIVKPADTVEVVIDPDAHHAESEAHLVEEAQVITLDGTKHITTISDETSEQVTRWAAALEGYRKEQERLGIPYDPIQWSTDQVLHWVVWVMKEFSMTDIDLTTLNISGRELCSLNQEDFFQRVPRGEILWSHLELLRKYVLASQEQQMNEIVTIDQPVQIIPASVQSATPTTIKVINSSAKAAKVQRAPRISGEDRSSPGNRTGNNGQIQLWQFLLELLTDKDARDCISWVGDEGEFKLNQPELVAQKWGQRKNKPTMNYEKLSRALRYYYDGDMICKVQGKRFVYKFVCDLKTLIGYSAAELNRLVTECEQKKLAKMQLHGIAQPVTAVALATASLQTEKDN
# How it was run: as §1
# ERG = biological target: T4, ERG (Homo sapiens, UniProt P11308 1-479); settings: protein: recombinant; tags: N-terminal GST; dsDNA, one strand shown
# T4 sequence: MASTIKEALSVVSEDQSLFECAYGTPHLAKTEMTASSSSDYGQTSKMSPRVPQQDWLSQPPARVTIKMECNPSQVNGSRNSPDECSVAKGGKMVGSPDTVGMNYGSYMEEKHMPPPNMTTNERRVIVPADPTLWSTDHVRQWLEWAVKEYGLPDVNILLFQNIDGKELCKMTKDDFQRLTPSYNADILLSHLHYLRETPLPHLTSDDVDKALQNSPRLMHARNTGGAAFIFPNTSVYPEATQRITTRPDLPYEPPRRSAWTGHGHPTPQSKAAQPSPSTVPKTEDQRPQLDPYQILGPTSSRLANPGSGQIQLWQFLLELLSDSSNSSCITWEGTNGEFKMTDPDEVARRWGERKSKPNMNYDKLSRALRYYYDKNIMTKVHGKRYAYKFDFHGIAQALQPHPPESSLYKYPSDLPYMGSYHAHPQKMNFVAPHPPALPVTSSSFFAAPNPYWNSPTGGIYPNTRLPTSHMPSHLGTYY
# How it was run: as §1
# ELF1 = ELF1 (Homo sapiens, UniProt P32519 1-619); settings: protein: recombinant; tags: N-terminal GST; dsDNA, one strand shown
# ELF1, sequence (P32519 whole entry): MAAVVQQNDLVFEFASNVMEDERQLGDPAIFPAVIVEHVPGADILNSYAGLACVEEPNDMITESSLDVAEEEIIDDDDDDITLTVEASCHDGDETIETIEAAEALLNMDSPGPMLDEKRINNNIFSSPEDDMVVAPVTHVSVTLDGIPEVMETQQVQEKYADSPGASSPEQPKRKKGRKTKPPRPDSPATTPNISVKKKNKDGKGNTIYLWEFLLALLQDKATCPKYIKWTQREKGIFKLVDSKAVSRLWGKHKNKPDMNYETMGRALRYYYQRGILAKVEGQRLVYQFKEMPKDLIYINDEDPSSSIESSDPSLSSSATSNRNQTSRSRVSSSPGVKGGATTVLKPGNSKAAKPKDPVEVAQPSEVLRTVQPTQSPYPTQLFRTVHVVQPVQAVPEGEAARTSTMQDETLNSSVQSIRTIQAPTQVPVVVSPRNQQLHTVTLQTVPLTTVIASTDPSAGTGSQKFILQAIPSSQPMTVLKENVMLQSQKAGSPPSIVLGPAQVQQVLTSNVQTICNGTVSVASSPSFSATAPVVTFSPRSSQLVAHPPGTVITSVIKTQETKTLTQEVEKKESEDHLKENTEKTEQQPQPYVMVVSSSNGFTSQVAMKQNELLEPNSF
# How it was run: as §1
# EHF = biological target: T5, EHF (Homo sapiens, UniProt Q9NZC4 1-300); settings: protein: recombinant; tags: N-terminal GST; dsDNA, one strand shown
# T5 sequence: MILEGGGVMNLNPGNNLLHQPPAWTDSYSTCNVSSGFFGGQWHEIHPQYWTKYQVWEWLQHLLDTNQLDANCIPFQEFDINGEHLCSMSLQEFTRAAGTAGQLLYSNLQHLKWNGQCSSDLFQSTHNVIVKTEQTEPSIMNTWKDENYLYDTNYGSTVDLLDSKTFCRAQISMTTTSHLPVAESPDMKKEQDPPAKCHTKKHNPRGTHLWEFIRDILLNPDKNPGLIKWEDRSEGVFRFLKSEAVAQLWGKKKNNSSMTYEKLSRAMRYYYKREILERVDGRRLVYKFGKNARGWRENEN
# How it was run: as §1
# SPI1 = SPI1 (Homo sapiens, UniProt P17947 1-270); settings: protein: recombinant; tags: N-terminal GST; dsDNA, one strand shown
# How it was run: as §1
# SPIB = SPIB (Homo sapiens, UniProt Q01892 1-262); settings: protein: recombinant; tags: N-terminal GST; dsDNA, one strand shown
# SPIB, sequence (Q01892 whole entry): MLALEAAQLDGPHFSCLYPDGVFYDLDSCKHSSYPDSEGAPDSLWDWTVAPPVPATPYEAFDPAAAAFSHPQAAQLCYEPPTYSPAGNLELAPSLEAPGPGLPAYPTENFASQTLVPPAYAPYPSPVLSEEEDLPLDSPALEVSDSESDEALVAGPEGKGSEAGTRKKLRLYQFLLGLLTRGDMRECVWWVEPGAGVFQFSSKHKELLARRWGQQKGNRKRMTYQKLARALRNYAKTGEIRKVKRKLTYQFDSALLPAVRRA
# How it was run: as §1
# ELK3 = biological target: T6, ELK3 (Homo sapiens, UniProt P41970 1-407); settings: protein: recombinant; tags: N-terminal GST; dsDNA, one strand shown
# T6 sequence: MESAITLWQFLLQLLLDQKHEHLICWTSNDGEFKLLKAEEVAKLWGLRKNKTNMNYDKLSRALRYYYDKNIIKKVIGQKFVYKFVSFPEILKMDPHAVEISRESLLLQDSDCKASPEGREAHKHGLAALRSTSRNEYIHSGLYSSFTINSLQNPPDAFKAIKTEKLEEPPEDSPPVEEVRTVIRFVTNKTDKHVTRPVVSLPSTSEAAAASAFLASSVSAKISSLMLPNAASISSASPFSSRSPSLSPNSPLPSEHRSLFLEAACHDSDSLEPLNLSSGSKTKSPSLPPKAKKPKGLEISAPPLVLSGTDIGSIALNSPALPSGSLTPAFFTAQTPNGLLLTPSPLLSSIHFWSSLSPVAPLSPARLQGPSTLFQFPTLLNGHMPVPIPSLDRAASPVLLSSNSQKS
# How it was run: as §1
# FEV = biological target: T7, FEV (Homo sapiens, UniProt Q99581 1-238); settings: protein: recombinant; tags: N-terminal GST; dsDNA, one strand shown
# T7 sequence: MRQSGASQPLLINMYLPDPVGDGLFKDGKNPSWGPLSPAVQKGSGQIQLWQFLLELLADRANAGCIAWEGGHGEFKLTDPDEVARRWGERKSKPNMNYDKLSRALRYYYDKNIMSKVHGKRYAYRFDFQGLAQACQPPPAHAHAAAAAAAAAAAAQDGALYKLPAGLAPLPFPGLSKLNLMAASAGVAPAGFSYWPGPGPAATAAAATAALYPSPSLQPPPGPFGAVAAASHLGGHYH
# How it was run: as §1
# ETV5 = ETV5 (Homo sapiens, UniProt P41161 1-510); settings: protein: recombinant; tags: N-terminal GST; dsDNA, one strand shown
# ETV5, sequence (P41161 whole entry): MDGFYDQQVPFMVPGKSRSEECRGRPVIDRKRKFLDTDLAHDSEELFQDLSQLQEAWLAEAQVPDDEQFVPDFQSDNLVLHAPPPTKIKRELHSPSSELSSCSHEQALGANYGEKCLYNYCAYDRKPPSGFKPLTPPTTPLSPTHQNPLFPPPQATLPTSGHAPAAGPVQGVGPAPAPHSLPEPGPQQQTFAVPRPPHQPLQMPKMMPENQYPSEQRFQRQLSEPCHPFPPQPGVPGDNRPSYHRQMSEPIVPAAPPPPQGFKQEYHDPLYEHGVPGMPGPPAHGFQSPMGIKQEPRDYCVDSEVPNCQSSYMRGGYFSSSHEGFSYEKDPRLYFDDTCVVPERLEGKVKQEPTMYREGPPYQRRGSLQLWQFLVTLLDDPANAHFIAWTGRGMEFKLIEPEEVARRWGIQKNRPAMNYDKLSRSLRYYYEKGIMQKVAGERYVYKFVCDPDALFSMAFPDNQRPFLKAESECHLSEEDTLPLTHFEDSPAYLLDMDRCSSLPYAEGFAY
# How it was run: as §1
# HSF1 = HSF1 (Homo sapiens, UniProt Q00613 1-529); settings: protein: recombinant; tags: N-terminal GST; chain copies: 3; dsDNA, one strand shown
# HSF1, sequence (Q00613 whole entry): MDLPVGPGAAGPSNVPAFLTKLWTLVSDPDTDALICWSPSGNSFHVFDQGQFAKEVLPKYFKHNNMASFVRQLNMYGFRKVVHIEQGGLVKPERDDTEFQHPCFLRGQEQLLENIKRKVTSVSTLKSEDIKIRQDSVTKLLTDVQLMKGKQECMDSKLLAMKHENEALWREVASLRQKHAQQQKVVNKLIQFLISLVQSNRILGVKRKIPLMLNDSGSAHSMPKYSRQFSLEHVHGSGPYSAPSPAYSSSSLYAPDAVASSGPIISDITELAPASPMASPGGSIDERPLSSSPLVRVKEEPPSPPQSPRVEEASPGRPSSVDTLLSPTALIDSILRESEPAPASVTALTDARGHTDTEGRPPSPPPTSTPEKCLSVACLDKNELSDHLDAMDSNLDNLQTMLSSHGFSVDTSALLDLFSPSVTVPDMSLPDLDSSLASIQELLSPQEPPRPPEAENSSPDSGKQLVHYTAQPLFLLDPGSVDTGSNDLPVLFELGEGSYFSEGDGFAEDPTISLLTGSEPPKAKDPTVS
# How it was run: as §1
# SPIC = biological target: T8, SPIC (Homo sapiens, UniProt Q8N5J4 1-248); settings: protein: recombinant; tags: N-terminal GST; dsDNA, one strand shown
# T8 sequence: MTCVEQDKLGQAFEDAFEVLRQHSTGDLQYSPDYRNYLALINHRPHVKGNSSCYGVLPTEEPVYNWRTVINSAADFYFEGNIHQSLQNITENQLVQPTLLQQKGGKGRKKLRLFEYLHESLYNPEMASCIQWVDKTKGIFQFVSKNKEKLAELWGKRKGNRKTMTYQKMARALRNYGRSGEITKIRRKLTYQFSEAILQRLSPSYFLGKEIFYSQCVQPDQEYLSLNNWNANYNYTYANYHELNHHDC
# How it was run: as §1
# ELF4 = ELF4 (Homo sapiens, UniProt Q99607 1-663); settings: protein: recombinant; tags: N-terminal GST; dsDNA, one strand shown
# ELF4, sequence (Q99607 whole entry): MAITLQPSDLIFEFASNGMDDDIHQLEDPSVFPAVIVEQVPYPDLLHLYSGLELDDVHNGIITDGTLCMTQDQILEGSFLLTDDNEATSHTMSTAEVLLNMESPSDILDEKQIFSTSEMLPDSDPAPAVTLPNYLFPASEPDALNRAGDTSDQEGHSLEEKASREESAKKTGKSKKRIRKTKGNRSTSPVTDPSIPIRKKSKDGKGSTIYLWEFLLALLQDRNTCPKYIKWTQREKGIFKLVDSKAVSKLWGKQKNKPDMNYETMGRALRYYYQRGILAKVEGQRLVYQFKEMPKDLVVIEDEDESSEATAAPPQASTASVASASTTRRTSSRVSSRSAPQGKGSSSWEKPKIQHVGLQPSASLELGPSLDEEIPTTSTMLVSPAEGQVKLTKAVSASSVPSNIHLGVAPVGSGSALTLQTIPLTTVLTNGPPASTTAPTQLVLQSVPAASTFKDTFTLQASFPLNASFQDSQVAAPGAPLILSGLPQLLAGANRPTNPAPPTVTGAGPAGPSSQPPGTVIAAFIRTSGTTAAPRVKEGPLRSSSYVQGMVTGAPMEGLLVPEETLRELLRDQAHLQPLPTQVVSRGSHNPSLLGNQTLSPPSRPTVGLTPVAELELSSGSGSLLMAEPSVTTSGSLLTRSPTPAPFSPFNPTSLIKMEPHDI
# How it was run: as §1
# ELK4 = biological target: T9, ELK4 (Homo sapiens, UniProt P28324-2 1-405); settings: protein: recombinant; tags: N-terminal GST; dsDNA, one strand shown
# T9 sequence: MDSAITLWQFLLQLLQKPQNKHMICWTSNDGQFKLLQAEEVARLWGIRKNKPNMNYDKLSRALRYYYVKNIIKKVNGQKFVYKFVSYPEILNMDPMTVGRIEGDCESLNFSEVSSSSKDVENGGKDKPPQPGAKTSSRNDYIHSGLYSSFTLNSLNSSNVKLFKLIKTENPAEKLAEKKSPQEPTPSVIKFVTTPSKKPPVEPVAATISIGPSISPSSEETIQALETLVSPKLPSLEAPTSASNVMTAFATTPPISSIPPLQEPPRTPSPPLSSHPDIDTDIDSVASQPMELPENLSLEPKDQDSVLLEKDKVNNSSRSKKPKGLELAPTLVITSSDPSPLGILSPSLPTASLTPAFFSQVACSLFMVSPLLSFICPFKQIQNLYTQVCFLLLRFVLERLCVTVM
# How it was run: as §1
# ETV2 = biological target: T10, ETV2 (Homo sapiens, UniProt O00321 1-342); settings: protein: recombinant; tags: N-terminal GST; dsDNA, one strand shown
# T10 sequence: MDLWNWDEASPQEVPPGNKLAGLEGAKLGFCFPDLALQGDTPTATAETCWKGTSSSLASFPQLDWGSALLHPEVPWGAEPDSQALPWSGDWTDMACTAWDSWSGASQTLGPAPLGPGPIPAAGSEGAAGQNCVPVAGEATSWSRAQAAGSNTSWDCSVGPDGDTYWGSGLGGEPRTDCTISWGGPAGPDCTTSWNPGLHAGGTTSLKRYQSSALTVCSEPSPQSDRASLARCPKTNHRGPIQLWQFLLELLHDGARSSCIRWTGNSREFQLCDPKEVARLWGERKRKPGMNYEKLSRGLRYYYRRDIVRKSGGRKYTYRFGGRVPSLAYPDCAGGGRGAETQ
# How it was run: as §1
# ELF3 = biological target: T11, ELF3 (Homo sapiens, UniProt P78545 1-371); settings: protein: recombinant; tags: N-terminal GST; dsDNA, one strand shown
# T11 sequence: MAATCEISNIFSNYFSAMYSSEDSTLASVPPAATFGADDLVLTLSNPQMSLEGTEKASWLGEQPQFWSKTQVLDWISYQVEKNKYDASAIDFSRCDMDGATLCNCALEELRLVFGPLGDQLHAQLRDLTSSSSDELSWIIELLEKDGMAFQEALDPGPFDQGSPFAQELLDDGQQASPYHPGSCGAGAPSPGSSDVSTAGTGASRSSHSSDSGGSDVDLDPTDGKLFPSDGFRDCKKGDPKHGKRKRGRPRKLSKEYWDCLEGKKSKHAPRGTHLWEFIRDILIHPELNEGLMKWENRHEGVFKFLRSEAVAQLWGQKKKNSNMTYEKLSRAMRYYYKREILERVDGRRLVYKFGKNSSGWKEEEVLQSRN
# How it was run: as §1
# CRX = CRX (Homo sapiens, UniProt O43186 1-299); settings: protein: recombinant; tags: N-terminal GST; dsDNA, one strand shown
# CRX, sequence (O43186 whole entry): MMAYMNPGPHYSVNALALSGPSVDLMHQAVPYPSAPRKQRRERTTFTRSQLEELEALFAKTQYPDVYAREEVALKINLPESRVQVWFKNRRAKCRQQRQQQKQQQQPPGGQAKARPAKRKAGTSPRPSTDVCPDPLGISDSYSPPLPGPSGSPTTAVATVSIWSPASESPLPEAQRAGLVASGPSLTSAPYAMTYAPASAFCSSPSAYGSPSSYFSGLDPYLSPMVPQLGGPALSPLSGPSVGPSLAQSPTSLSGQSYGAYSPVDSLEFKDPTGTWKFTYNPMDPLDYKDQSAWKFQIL
# How it was run: as §1
# ETV1 = ETV1 (Homo sapiens, UniProt P50549 1-477); settings: protein: recombinant; tags: N-terminal GST; dsDNA, one strand shown
# ETV1, sequence (P50549 whole entry): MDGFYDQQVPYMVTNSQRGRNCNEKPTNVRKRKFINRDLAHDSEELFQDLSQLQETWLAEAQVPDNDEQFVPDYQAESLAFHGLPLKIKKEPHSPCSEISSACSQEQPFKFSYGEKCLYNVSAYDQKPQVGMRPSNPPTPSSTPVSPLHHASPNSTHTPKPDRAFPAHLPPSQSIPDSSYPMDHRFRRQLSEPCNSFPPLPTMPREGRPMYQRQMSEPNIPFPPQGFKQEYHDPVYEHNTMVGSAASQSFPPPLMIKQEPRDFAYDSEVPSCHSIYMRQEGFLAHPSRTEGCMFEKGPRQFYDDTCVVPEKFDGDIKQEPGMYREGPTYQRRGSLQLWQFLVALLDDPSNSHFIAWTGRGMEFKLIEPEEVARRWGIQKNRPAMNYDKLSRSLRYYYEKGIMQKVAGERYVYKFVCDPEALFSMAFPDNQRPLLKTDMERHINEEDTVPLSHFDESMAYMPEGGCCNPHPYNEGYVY
# How it was run: as §1
sequence,measurement,setting,value
GTAATA,binding signal,FLI1,"1.12 fold enrichment (6-mer frequency, TF over GST control)"
same,binding signal,ELK1,"1.21 fold enrichment (6-mer frequency, TF over GST control)"
same,binding signal,GABPA,"1.09 fold enrichment (6-mer frequency, TF over GST control)"
same,binding signal,ERG,"1.15 fold enrichment (6-mer frequency, TF over GST control)"
same,binding signal,ELF1,"1.15 fold enrichment (6-mer frequency, TF over GST control)"
same,binding signal,EHF,"1.2 fold enrichment (6-mer frequency, TF over GST control)"
same,binding signal,SPI1,"1.11 fold enrichment (6-mer frequency, TF over GST control)"
same,binding signal,SPIB,"1.24 fold enrichment (6-mer frequency, TF over GST control)"
same,binding signal,ELK3,"1.01 fold enrichment (6-mer frequency, TF over GST control)"
same,binding signal,FEV,"1.11 fold enrichment (6-mer frequency, TF over GST control)"
same,binding signal,ETV5,"1.13 fold enrichment (6-mer frequency, TF over GST control)"
same,binding signal,HSF1,"1.24 fold enrichment (6-mer frequency, TF over GST control)"
same,binding signal,SPIC,"1.27 fold enrichment (6-mer frequency, TF over GST control)"
same,binding signal,ELF4,"1.16 fold enrichment (6-mer frequency, TF over GST control)"
same,binding signal,ELK4,"1.27 fold enrichment (6-mer frequency, TF over GST control)"
same,binding signal,ETV2,"1.09 fold enrichment (6-mer frequency, TF over GST control)"
same,binding signal,ELF3,"1.22 fold enrichment (6-mer frequency, TF over GST control)"
same,binding signal,CRX,"1.52 fold enrichment (6-mer frequency, TF over GST control)"
same,binding signal,ETV1,"1.13 fold enrichment (6-mer frequency, TF over GST control)"
